The whole screen tested about 320,000 compounds, of which about 2,100 (0.66%) were called active. Not shown: some 53% with an inconclusive outcome. Calls come from the whole dose curve; as a rule, active = well fitted inhibition curve with a large enough effect in the signal ratio, with a control signal flat (not every such curve was filed as active); inconclusive = small, poorly fitted or top-dose-only effect, or effect the other way, or a change in a side signal; inactive = flat fitted curve, though single readings scatter; the % refers to the signal ratio. The sample as a whole holds a higher share of actives than the screen did.
Assay: qHTS Assay for Lipid Storage Modulators in Drosophila S3 Cells;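 for cell number change: cells counted by Cell Tracker Red CMTPX staining in the red channel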; for lipid storage change, negative = inhibition: % is set by controls: 0 for no effect and ±100 for the full control effect
Conditions: BODIPY lipid droplet fluorescence, 18-24 h, cells fed with added oleic acid; cell number change: measured here: cell count max response; series mostly up to 46.1 µM; lipid storage change, negative = inhibition: at the top concentration
How it was run: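 Laser-scanning cytometry quantifies lipid droplet accumulation (500–530 nm total intensity; droplet/cell object ratio) in oleic acid-fed (400 uM added) Drosophila S3 cells treated with a concentration series. 20 uM Triacsin C defined 100% inhibition.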
Potency is the fitted concentration of half-maximal effect.

| SMILES | lipid storage change, negative = inhibition | cell number change [%] | Potency | outcome |
| --- | --- | --- | --- | --- |
| COc1ccccc1C1NC(=O)NC(C)=C1C(=O)OC1CCCCC1 (centres undefined) | -7.89% (inactive) | -18.5 |  |  |
| COc1cccc2cc(C(=O)NCCc3ccccc3)c(=O)oc12 | 6.67% (inactive) | 4.66 |  |  |
| COc1cnc(-c2ccccc2)nc1Oc1ccccc1C |  | -26.8 | 5.17 µM (active) |  |
| Cc1ccc(Cc2nc(-c3cccnc3)no2)cc1 | 1.98% (inactive) | -9.21 |  |  |
| COC(=O)c1ccc(-c2noc(CN3C[C@H]4CC[C@H]3C4)n2)cc1 | 10.7% (inactive) | -0.0392 |  |  |
| CC(=O)Nc1cccc(NC(=O)c2cccc(OCc3ccccc3)c2)c1 |  | -0.179 |  | inactive |
| COc1ccc2oc(C(=O)OC(C)C(=O)N3CCC(C)CC3)c(C)c2c1 (centres undefined) | -4.24% (inactive) | -13.1 |  |  |
| CNc1oc(C)nc1S(=O)(=O)c1ccc(C)cc1 | -9.91% (inactive) | -20.3 |  |  |
| CCS(=O)(=O)c1ccc2oc(SCC(=O)Nc3ccc(OC)cc3)nc2c1 | 11.2% (inactive) | 7.84 |  |  |
| CSCC(=O)N1CCCC(CO)(CCCc2ccccc2)C1 (centres undefined) | 20.8% (inactive) | -13.7 |  |  |
| CC(C)NC(=O)c1ccc(OC2CSC2)cc1 | -7.18% (inactive) | 2.39 |  |  |
| S=c1nc(C2CC2)n(-c2ccccc2)[nH]1 | -13.7% (inactive) | 6.79 |  |  |
| Cc1ccc(/C=N/N(C)C2=NS(=O)(=O)c3ccccc32)cc1 | -1.35% (inactive) | 17.1 |  |  |
| O=S(=O)(Nc1ccc(N2CCCCC2)cc1)c1ccccc1F | -8.36% (inactive) | -15.7 |  |  |
| O=C1Nc2c(c(=O)[nH]c(=O)n2-c2ccccc2F)C(C(F)(F)F)(C(F)(F)F)N1 | -3.91% (inactive) | 12.5 |  |  |
| CC1(C)C2CCC1(CS(=O)(=O)Nc1ccccc1)C(=O)C2 (centres undefined) | -21.6% (inactive) | -22.6 |  |  |
| CCCNC(=O)CCCCn1c(=S)[nH]c2c([nH]c3ccc(OC)cc32)c1=O | -8.43% (inactive) | 24.9 |  |  |
| O=[N+]([O-])c1ccc(-c2csc(Nc3ccccc3)[n+]2Cc2ccccc2)cc1 |  | -27.2 | 13 µM (active) |  |
| Cc1ccc(C(C)C)c(OCCCN2CCc3ccccc3C2)c1 |  | -26.9 | 14.6 µM (active) |  |
| COc1ccccc1NC(=O)N1CCCC(CNC(=O)c2ccccc2Cl)C1 (centres undefined) |  | 21.5 |  | inactive |

| SMILES | lipid storage change, negative = inhibition | cell number change [%] | Potency | outcome |
| --- | --- | --- | --- | --- |
| Cc1ccc(S(=O)(=O)N2CCOC2CNC(=O)C(=O)NCCCN2CCOCC2)cc1 (centres undefined) |  | -5.14 |  | inactive [at 0.369 µM] |
| O=C(N/N=C/c1cccc2ccccc12)c1ccncc1 | 1.15% (inactive) | 0.153 |  |  |
| O=C(NCCN1C(=O)S/C(=C\c2cccc(Cl)c2Cl)C1=O)C1=COCCO1 |  | -26.2 | 11.6 µM (active) |  |
| O=C(NCC1CC1)c1onc(CSc2ccc(F)cc2)c1C(=O)NCC1CC1 | -7.02% (inactive) | 10.6 |  |  |
| COc1cc(NC(=O)C2=CC(c3ccc(C)cc3)=NS(=O)(=O)N2C)cc(OC)c1OC |  | -6.34 | 1.46 µM (active) |  |
| COc1ccc(OC(=O)NCCc2ccccc2)cc1 | 6.1% (inactive) |  |  |  |
| COc1cccc(CNC(=O)C(=O)NCCC2CCCCN2S(=O)(=O)c2ccccc2)c1 (centres undefined) | 23.2% (inactive) | -8.33 |  |  |
| Cc1ccc(-c2csc(NC(=O)C3=COCCO3)n2)cc1 | 12.5% (inactive) | -0.453 |  |  |
| Cc1ccc(CN2CCN(Cc3c[nH]c4ccccc34)CC2CCO)o1 (centres undefined) | -12.5% (inactive) | 12.4 |  |  |
| COc1ccc(N2CCN(C(=O)CSc3nc4ccccc4c(=O)[nH]3)CC2)cc1 |  | -2.61 |  | inactive |
| CCc1ccc(OCCCCCn2ccnc2)cc1 |  | -11.6 | 4.61 µM (active) |  |
| CCOc1ccc(C(C(=O)NCC2CCCO2)N(Cc2cccs2)C(=O)c2snc(C(N)=O)c2N)cc1 (centres undefined) |  | 15 | 1.64 µM (active) |  |
| CSc1cccc(NC(=O)C2CCN(S(=O)(=O)c3ccc4c(c3)NC(=O)CO4)CC2)c1 |  |  |  | inactive |
| Cc1cccc(NC(=O)c2cc3c(=O)n4ccccc4nc3n(CC(C)C)c2=N)c1 | 4.83% (inactive) | 2.38 |  |  |
| NC(=O)c1nsc(C(=O)N(CC(=O)NC2CCCCC2)c2ccc(Cl)cc2)c1N |  | -2.56 | 14.6 µM (active) |  |
| O=C(CCN1C(=O)/C(=C/c2ccccc2F)SC1=S)Nc1ccccn1 | -15% (inactive) | 23.3 |  |  |
| COc1ccc(CNC(=O)CN(C)S(=O)(=O)c2ccc(Cl)cc2)cc1 |  | -9.55 |  | inactive |
| CCN1C(=O)/C(=C2\SC(N3CCCCC3)=NC2=O)c2ccccc21 | -17.1% (inactive) | -29.3 |  |  |
| CCC(=O)Nc1ccc2c(c1)ncn2-c1ccc(C)cc1 | -1.57% (inactive) | 19.8 |  |  |
| CCOC(=O)N1CCN(C(=O)C2CCN(S(=O)(=O)N3CCC4(CC3)OCCO4)CC2)CC1 | -0.783% (inactive) |  |  |  |

| SMILES | lipid storage change, negative = inhibition | cell number change [%] | Potency | outcome |
| --- | --- | --- | --- | --- |
| CC(NC(=O)CN1CCN(c2ccc(Cl)cc2)CC1)c1ccccc1 (centres undefined) | -3.9% (inactive) | -1.82 |  |  |
| COCCOC(=O)/C(C#N)=C/c1cn(Cc2ccccc2)nc1-c1cccnc1 | -14.1% (inactive) | -16.4 |  |  |
| CC(C)(C)OC(=O)N[C@@H](CCCCNC(=O)OCc1ccccc1)c1nnc([C@H](CCCCNC(=O)OCc2ccccc2)NC(=O)OC(C)(C)C)o1 | -36.4% (inactive) | -3.75 |  |  |
| CC(C)[C@H](NS(=O)(=O)c1ccccc1)C(=O)OCn1nnc2ccccc2c1=O | -13.3% (inactive) |  |  |  |
| O=C(CSc1ccc2ccccc2n1)NCc1ccc2c(c1)OCO2 | 19.1% (inactive) | 26.9 |  |  |
| COc1ccc(N2CCCC2)c(NC(=O)c2ccc([N+](=O)[O-])o2)c1 |  | 16.1 | 10.3 µM (active) |  |
| COC(=O)CNC(=O)C1CCC(CNS(=O)(=O)c2cccc3nsnc23)CC1 (centres undefined) | 20.8% (inactive) | -18.8 |  |  |
| COc1ccccc1NC(=O)CCNC(=O)c1ccc(C)cc1 |  |  |  | inactive |
| CCCNC(=O)Nc1nc(CC(=O)OCC)cs1 | -0.813% (inactive) | -16.9 |  |  |
| CC(=O)Nc1ccc(S(=O)(=O)Nc2nnc(C3CCCCC3)s2)cc1 |  | 6.53 | 3.66 µM (active) |  |
| CCN(CC)c1ccc(/C=N/n2c(C)cc(C)cc2=O)cc1 |  | 0.542 |  | inactive |
| CC(=O)Nc1cccc(C(=O)NCCc2ccco2)c1 |  | 7.92 |  | inactive |
| CN1CCS/C1=C\C=C1/SC(=S)N(CC(=O)O)C1=O | 21.7% (inactive) | 6.49 |  |  |
| CCN(CC)C(=O)C1CCCN(C(=O)c2oc3ccc(C)cc3c2C)C1 (centres undefined) | 2.31% (inactive) | 15.6 |  |  |
| CSCCC(=O)NC1CC(C)(C)Cc2c1cnn2-c1ccccc1C (centres undefined) | 11.4% (inactive) | 13.5 |  |  |
| CCOC(=O)N1CCN(C(=O)CSc2ccc(Cl)cc2)CC1 |  | 4.78 | 2.59 µM (active) |  |
| Nc1c(C(=O)O)sc2nc(-c3ccccc3)cc(-c3ccc(Cl)cc3)c12 | -5.56% (inactive) | -6.59 |  |  |
| COc1ccc(C2CC3(CC(C)(C)NC(SC)=N3)Oc3cc(O)cc(C)c32)cc1 (centres undefined) |  | 26.2 | 23.1 µM (active) |  |
| Cc1ccc(Cn2nnc3c(=O)[nH]c(C4CCN(S(=O)(=O)c5ccccc5)CC4)nc32)cc1 | -14.5% (inactive) |  |  |  |
| CC[C@@H](NS(=O)(=O)c1ccc(C)cc1)C(=O)Oc1ccc2c3c(c(=O)oc2c1)CCC3 | -5.22% (inactive) | 4.66 |  |  |
